This is part of a sample that, as a whole, favours compounds with a hit. Of some 83,000 tested, about 20% had one in any assay.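 Step 1: grow cells in 96-well plates. Step 2: add test compound at a single concentration. Step 3: incubate 48 h. Step 4: record percent growth.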 Activity calls are given as the source filed them. Rule for the calls: active = growth percent below 10; inactive = the rest.
Key:
Experiment in all cases: NCI-60 one-dose screen, 48 h (100 = growth as untreated, 0 = no growth, -100 = all killed)
Settings in all cases: 10 µM unless noted
SK-MEL-2 melanoma = test system: SK-MEL-2 melanoma
EKVX NSCLC = test system: EKVX NSCLC
SN12C renal = test system: SN12C renal
TK-10 renal = test system: TK-10 renal
ACHN renal = test system: ACHN renal
A498 renal = test system: A498 renal
CCRF-CEM leukemia = test system: CCRF-CEM leukemia
MOLT-4 leukemia = test system: MOLT-4 leukemia
SR leukemia = test system: SR leukemia
RPMI-8226 leukemia = test system: RPMI-8226 leukemia
OVCAR-5 ovarian = test system: OVCAR-5 ovarian
OVCAR-4 ovarian = test system: OVCAR-4 ovarian
SK-OV-3 ovarian = test system: SK-OV-3 ovarian
IGROV1 ovarian = test system: IGROV1 ovarian
OVCAR-3 ovarian = test system: OVCAR-3 ovarian
HS 578T breast = test system: HS 578T breast
NCI/ADR-RES ovarian = test system: NCI/ADR-RES ovarian
T-47D breast = test system: T-47D breast
OVCAR-8 ovarian = test system: OVCAR-8 ovarian

Measured: growth

Cc1nn(-c2ccc(-c3ccc(OC(F)(F)F)cc3)cc2)c2nc(-c3ccccc3)nc(N)c12
inactive: SK-MEL-2 melanoma 101% | EKVX NSCLC 97.7% | SN12C renal 92.5% | TK-10 renal 89.7% | ACHN renal 100% | A498 renal 90.2% | CCRF-CEM leukemia 88.9% | MOLT-4 leukemia 82.4% | SR leukemia 55.6% | RPMI-8226 leukemia 118% | OVCAR-5 ovarian 98.3% | OVCAR-4 ovarian 102% | SK-OV-3 ovarian 108% | IGROV1 ovarian 99.3% | OVCAR-3 ovarian 107% | HS 578T breast 115% | NCI/ADR-RES ovarian 90.8% | T-47D breast 78.5%

c1ccc(-c2n(Cc3ccc4ccccc4n3)cc[n+]2Cc2ccc3ccccc3c2)cc1
active: SK-MEL-2 melanoma -27% | SN12C renal 4.45% | TK-10 renal -0.737% | A498 renal -2.66% | CCRF-CEM leukemia 4.04% | MOLT-4 leukemia 2.42% | SR leukemia -27.4% | RPMI-8226 leukemia -2.59% | OVCAR-8 ovarian 3.17% | SK-OV-3 ovarian -12.4% | IGROV1 ovarian -15.4% | OVCAR-3 ovarian 6.21% | T-47D breast -14.7%
inactive: EKVX NSCLC 38.4% | ACHN renal 63.8% | OVCAR-5 ovarian 22% | OVCAR-4 ovarian 14.3% | HS 578T breast 15.1% | NCI/ADR-RES ovarian 96%

Nc1ccccc1NS(=O)(=O)c1ccc(Cl)cc1
inactive: SK-MEL-2 melanoma 93.7% | EKVX NSCLC 98.4% | SN12C renal 103% | TK-10 renal 90.8% | ACHN renal 94.8% | A498 renal 81.5% | CCRF-CEM leukemia 96.6% | MOLT-4 leukemia 97.1% | SR leukemia 89.6% | RPMI-8226 leukemia 95% | OVCAR-8 ovarian 108% | OVCAR-5 ovarian 95.3% | OVCAR-4 ovarian 100% | SK-OV-3 ovarian 105% | IGROV1 ovarian 98.3% | OVCAR-3 ovarian 105% | HS 578T breast 98.6% | NCI/ADR-RES ovarian 97.3% | T-47D breast 106%

NS(=O)(=O)c1ccc(N2Cc3cc(Cl)ccc3OC3=C2C(=O)N(CC2CCCCC2)C3=O)cc1
active: SK-MEL-2 melanoma -72.3% | EKVX NSCLC -65.1% | SN12C renal -65.3% | TK-10 renal -96.7% | A498 renal -72.2% | CCRF-CEM leukemia -38.8% | MOLT-4 leukemia -34.9% | SR leukemia -43.4% | RPMI-8226 leukemia -30% | OVCAR-8 ovarian -71.9% | OVCAR-5 ovarian -88.7% | OVCAR-4 ovarian -95.3% | IGROV1 ovarian -47.6% | OVCAR-3 ovarian -89.6% | NCI/ADR-RES ovarian 4.6% | T-47D breast -55.3%
inactive: SK-OV-3 ovarian 60% | HS 578T breast 14.5%

CC(C)C1=C[C@@]23CC[C@H]4[C@](C)(COCCC#N)CCC[C@]4(C)[C@H]2C[C@@H]1[C@@H]1[C@H]3[C@@H](OCCC#N)CC[C@@H]1OCCC#N
inactive: SK-MEL-2 melanoma 24.5% | EKVX NSCLC 17.6% | SN12C renal 32.9% | TK-10 renal 37.7% | ACHN renal 25% | A498 renal 67.7% | CCRF-CEM leukemia 34.3% | SR leukemia 15% | RPMI-8226 leukemia 18.7% | OVCAR-5 ovarian 65.9% | OVCAR-4 ovarian 27.1% | SK-OV-3 ovarian 64.3% | IGROV1 ovarian 23.5% | OVCAR-3 ovarian 37.1% | HS 578T breast 64.5% | NCI/ADR-RES ovarian 27.8% | T-47D breast 10.5%
active: MOLT-4 leukemia 5.36%

CC(=O)[C@@H]1CC[C@]2(C(=O)O)CC[C@]3(C)[C@H](CC[C@@H]4[C@@]5(C)Cc6c([nH]c7ccccc67)C(C)(C)[C@@H]5CC[C@]43C)[C@@H]12
inactive: SK-MEL-2 melanoma 79.5% | EKVX NSCLC 42.3% | SN12C renal 69.3% | TK-10 renal 63.6% | ACHN renal 46.5% | A498 renal 61.7% | CCRF-CEM leukemia 62.9% | MOLT-4 leukemia 49.6% | SR leukemia 73.5% | RPMI-8226 leukemia 43.2% | OVCAR-8 ovarian 62.7% | OVCAR-5 ovarian 101% | OVCAR-4 ovarian 65.7% | SK-OV-3 ovarian 86.6% | IGROV1 ovarian 86.8% | OVCAR-3 ovarian 54.1% | HS 578T breast 73.2% | NCI/ADR-RES ovarian 67.6% | T-47D breast 65.5%

O=c1[nH]c2ccccc2cc1-c1nc2ccc(Cl)cc2[nH]1
active: MOLT-4 leukemia -19.7% | SR leukemia 8.43% | RPMI-8226 leukemia -38.5%
inactive: SK-MEL-2 melanoma 18.7% | EKVX NSCLC 22.6% | SN12C renal 48.4% | TK-10 renal 37.5% | ACHN renal 27% | A498 renal 48.3% | CCRF-CEM leukemia 13.7% | OVCAR-8 ovarian 57.7% | OVCAR-5 ovarian 100% | OVCAR-4 ovarian 51% | SK-OV-3 ovarian 14% | IGROV1 ovarian 26.5% | OVCAR-3 ovarian 35.5% | HS 578T breast 46.1% | NCI/ADR-RES ovarian 74.4% | T-47D breast 35.1%

CCOC(=O)CC[C@H](NC(=O)c1ccc(NC)c2ccccc12)C(=O)OCC
inactive: SK-MEL-2 melanoma 106% | EKVX NSCLC 89.4% | SN12C renal 90.3% | TK-10 renal 90.6% | ACHN renal 98.8% | A498 renal 91% | CCRF-CEM leukemia 91.2% | MOLT-4 leukemia 98.6% | SR leukemia 101% | RPMI-8226 leukemia 91.2% | OVCAR-8 ovarian 94.7% | OVCAR-5 ovarian 101% | OVCAR-4 ovarian 104% | SK-OV-3 ovarian 92.8% | IGROV1 ovarian 105% | OVCAR-3 ovarian 102% | HS 578T breast 105% | NCI/ADR-RES ovarian 104% | T-47D breast 93.8%

NS(=O)(=O)c1ccc(C2C3=C(CCCC3=O)OC3=C2C(=O)c2ccccc2C3=O)cc1 (stereo not drawn)
active: SK-MEL-2 melanoma -74% | EKVX NSCLC -55.4% | SN12C renal -52.7% | TK-10 renal -92.6% | ACHN renal -78.9% | A498 renal -68.9% | CCRF-CEM leukemia -10.5% | MOLT-4 leukemia -54.6% | SR leukemia -19.9% | RPMI-8226 leukemia -35.8% | OVCAR-8 ovarian -14.5% | OVCAR-5 ovarian -53.1% | OVCAR-4 ovarian -96.6% | SK-OV-3 ovarian -23.9% | IGROV1 ovarian -52.3% | OVCAR-3 ovarian -66.1% | HS 578T breast -5.38% | T-47D breast -50.7%

N#Cc1c(-c2ccc(F)cc2)nc(N/N=C/c2c[nH]c3ccccc23)nc1N1CCOCC1
inactive: SK-MEL-2 melanoma 53.4% | EKVX NSCLC 56.1% | SN12C renal 82.2% | TK-10 renal 89.9% | ACHN renal 43.4% | A498 renal 25.6% | CCRF-CEM leukemia 40.5% | MOLT-4 leukemia 22% | RPMI-8226 leukemia 33.5% | OVCAR-8 ovarian 58% | OVCAR-5 ovarian 94.8% | OVCAR-4 ovarian 80.4% | SK-OV-3 ovarian 92.6% | IGROV1 ovarian 65.1% | OVCAR-3 ovarian 65.9% | HS 578T breast 34.4% | NCI/ADR-RES ovarian 61% | T-47D breast 76.4%
active: SR leukemia 6.49%

CCc1ccc(OCc2ccccc2C(=O)Nc2ccc3nc(C)cc(N)c3c2)cc1
active: SK-MEL-2 melanoma -83.1% | EKVX NSCLC -56.2% | SN12C renal -79.7% | TK-10 renal -93.5% | ACHN renal -100% | A498 renal -94.3% | CCRF-CEM leukemia -53.4% | MOLT-4 leukemia -74.4% | SR leukemia -61.2% | RPMI-8226 leukemia -45.4% | OVCAR-8 ovarian -60.7% | OVCAR-5 ovarian -95.4% | OVCAR-4 ovarian -84.3% | SK-OV-3 ovarian -97% | IGROV1 ovarian -71.5% | OVCAR-3 ovarian -92.4% | HS 578T breast -42% | NCI/ADR-RES ovarian -71.5% | T-47D breast -60%

Cc1c(Cl)cccc1NC(=O)c1sc2nc3c(cc2c1N)CCCCCC3
active: A498 renal -9.95% | OVCAR-3 ovarian -18.1%
inactive: SK-MEL-2 melanoma 11.8% | EKVX NSCLC 39.8% | SN12C renal 42.4% | TK-10 renal 44.9% | CCRF-CEM leukemia 10.9% | MOLT-4 leukemia 17.3% | SR leukemia 16% | RPMI-8226 leukemia 18.4% | OVCAR-8 ovarian 17.5% | OVCAR-5 ovarian 46.7% | OVCAR-4 ovarian 46.8% | SK-OV-3 ovarian 34.8% | IGROV1 ovarian 42.9% | HS 578T breast 24.6% | NCI/ADR-RES ovarian 17.1% | T-47D breast 40.2%

CCO/C=N/S(=O)(=O)c1cc2c(cc1Cl)NC=NS2(=O)=O
inactive: SK-MEL-2 melanoma 105% | EKVX NSCLC 103% | SN12C renal 104% | TK-10 renal 101% | ACHN renal 112% | A498 renal 106% | CCRF-CEM leukemia 95.7% | MOLT-4 leukemia 109% | SR leukemia 108% | RPMI-8226 leukemia 104% | OVCAR-8 ovarian 100% | OVCAR-5 ovarian 112% | OVCAR-4 ovarian 117% | SK-OV-3 ovarian 104% | IGROV1 ovarian 104% | OVCAR-3 ovarian 105% | HS 578T breast 101% | NCI/ADR-RES ovarian 109% | T-47D breast 105%

O=C(Nc1cccc(-c2cccc(F)c2)c1)C1CCN(Cc2cccc3cccnc23)CC1
active: SR leukemia -32.7%
inactive: SK-MEL-2 melanoma 63.1% | EKVX NSCLC 68.4% | SN12C renal 74.2% | TK-10 renal 60.1% | ACHN renal 65.5% | A498 renal 55.3% | CCRF-CEM leukemia 57.2% | MOLT-4 leukemia 17.6% | RPMI-8226 leukemia 19% | OVCAR-8 ovarian 72% | OVCAR-5 ovarian 82.9% | OVCAR-4 ovarian 51.6% | SK-OV-3 ovarian 68.3% | IGROV1 ovarian 62.7% | OVCAR-3 ovarian 60.8% | HS 578T breast 60.9% | NCI/ADR-RES ovarian 73% | T-47D breast 29%

COc1ccc(/C=C/C(=O)C(CC2CCC2)C(=O)/C=C/c2ccc(OC)c(OC)c2)cc1OC
inactive: OVCAR-4 ovarian 35.2% | SK-OV-3 ovarian 16.2% | HS 578T breast 25.4%
active: SK-MEL-2 melanoma -16.7% | EKVX NSCLC -0.196% | SN12C renal -20.7% | TK-10 renal -32.8% | ACHN renal -77.2% | A498 renal -34.5% | CCRF-CEM leukemia 8.4% | MOLT-4 leukemia 4.1% | SR leukemia -17% | RPMI-8226 leukemia -7.68% | OVCAR-5 ovarian -12.9% | IGROV1 ovarian -17.1% | OVCAR-3 ovarian -33.2% | NCI/ADR-RES ovarian 3.14% | T-47D breast -5.5%

COc1ccc(-c2nc(C#N)c(NCC(c3ccco3)N3CCCC3)o2)cc1 (stereo not drawn)
inactive: SK-MEL-2 melanoma 53.3% | EKVX NSCLC 54.2% | SN12C renal 49.5% | TK-10 renal 82.1% | ACHN renal 43.9% | A498 renal 42.6% | CCRF-CEM leukemia 18.4% | MOLT-4 leukemia 29.7% | SR leukemia 21.1% | RPMI-8226 leukemia 24.2% | OVCAR-8 ovarian 45.1% | OVCAR-5 ovarian 69% | OVCAR-4 ovarian 52.6% | SK-OV-3 ovarian 30.4% | IGROV1 ovarian 56.5% | OVCAR-3 ovarian 22% | HS 578T breast 39.4% | NCI/ADR-RES ovarian 10.2% | T-47D breast 51.6%

Source: PubChem BioAssay (NCI)
